Measured values published in PubChem BioAssay (NCI).
The panel holds about 83,000 compounds, 20% with a hit somewhere; the sample as a whole holds those more often.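 96-well plates, one dose, 48 hours. Percent growth reported; active if below 10.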 Active and inactive are the calls of the source.

How the values were obtained:
Experiment in all cases: NCI-60 one-dose screen, 48 h (100 = growth as untreated, 0 = no growth, -100 = all killed)
Details in all cases: 10 µM unless noted
NCI-H23 lung = system: NCI-H23 lung
NCI-H226 lung = system: NCI-H226 lung
HOP-62 NSCLC = system: HOP-62 NSCLC
NCI-H460 lung = system: NCI-H460 lung
HOP-92 NSCLC = system: HOP-92 NSCLC
NCI-H522 lung = system: NCI-H522 lung
A549/ATCC NSCLC = system: A549/ATCC NSCLC
786-0 renal = system: 786-0 renal
COLO 205 colon = system: COLO 205 colon
DU-145 prostate = system: DU-145 prostate
K-562 leukemia = system: K-562 leukemia
MALME-3M melanoma = system: MALME-3M melanoma
MDA-MB-231 breast = system: MDA-MB-231 breast
RXF 393 renal = system: RXF 393 renal
SF-268 CNS = system: SF-268 CNS
SF-295 CNS = system: SF-295 CNS
SF-539 CNS = system: SF-539 CNS
UACC-257 melanoma = system: UACC-257 melanoma
M14 melanoma = system: M14 melanoma

Measured: growth

CCCc1cc(=O)oc2c3c(c4c(c12)OC(C)(C)C=C4)O[C@@H](C)[C@H](C)C3=O
inactive: NCI-H23 lung 61.1% | NCI-H226 lung 89.8% | HOP-62 NSCLC 102% | NCI-H460 lung 60.5% | HOP-92 NSCLC 43.7% | NCI-H522 lung 71.9% | A549/ATCC NSCLC 64.5% | 786-0 renal 72.8% | COLO 205 colon 74.8% | DU-145 prostate 79.4% | K-562 leukemia 47.6% | MALME-3M melanoma 90% | MDA-MB-231 breast 71.9% | RXF 393 renal 18.4% | SF-268 CNS 86.4% | SF-295 CNS 69.9% | SF-539 CNS 81% | UACC-257 melanoma 55.1%

CCCCCOC(=O)c1cccc(NC(=O)CN(CC)CC)c1
inactive: NCI-H23 lung 102% | NCI-H226 lung 96.7% | HOP-62 NSCLC 86.8% | NCI-H460 lung 111% | HOP-92 NSCLC 75.6% | NCI-H522 lung 62% | A549/ATCC NSCLC 95.7% | 786-0 renal 81.2% | DU-145 prostate 104% | K-562 leukemia 103% | MALME-3M melanoma 94.8% | MDA-MB-231 breast 117% | RXF 393 renal 106% | SF-268 CNS 104% | SF-295 CNS 96.1% | SF-539 CNS 98.6% | UACC-257 melanoma 105% | M14 melanoma 86.9%

CCCCC1COc2cccc3c(SCC(=O)N(C)c4cccc(Cl)c4)cc[n+]1c23 (stereo not drawn)
inactive: NCI-H23 lung 99.9% | NCI-H226 lung 103% | HOP-62 NSCLC 109% | HOP-92 NSCLC 113% | NCI-H522 lung 96.9% | A549/ATCC NSCLC 109% | 786-0 renal 107% | COLO 205 colon 110% | DU-145 prostate 120% | K-562 leukemia 97.8% | MALME-3M melanoma 104% | MDA-MB-231 breast 101% | SF-268 CNS 118% | SF-295 CNS 99.3% | SF-539 CNS 97.5% | UACC-257 melanoma 113%

CN=C1C=CC(=C(c2ccc(N(C)C)cc2)c2ccc(N(C)C)cc2)C=C1
active: NCI-H23 lung -8.66% | NCI-H226 lung 6.94% | HOP-62 NSCLC -23.4% | NCI-H460 lung -49.4% | HOP-92 NSCLC -39.1% | NCI-H522 lung -36.8% | A549/ATCC NSCLC -23.6% | 786-0 renal -63.1% | DU-145 prostate -6.79% | K-562 leukemia 2.18% | MALME-3M melanoma -56.6% | MDA-MB-231 breast -46.9% | RXF 393 renal -50.8% | SF-268 CNS -56.5% | SF-295 CNS -30.4% | SF-539 CNS -38.3% | UACC-257 melanoma -43% | M14 melanoma -65.4%

Cc1nc(Nc2ccc(NC(=S)Nc3ccccc3)cc2)c2ccccc2n1
inactive: NCI-H23 lung 91.6% | NCI-H226 lung 97.4% | HOP-62 NSCLC 118% | NCI-H460 lung 107% | HOP-92 NSCLC 115% | NCI-H522 lung 105% | A549/ATCC NSCLC 95.9% | 786-0 renal 103% | COLO 205 colon 106% | DU-145 prostate 125% | K-562 leukemia 78.5% | MALME-3M melanoma 99.5% | MDA-MB-231 breast 97.6% | SF-268 CNS 111% | SF-295 CNS 99.5% | SF-539 CNS 100% | UACC-257 melanoma 101%

COc1cc2oc(-c3cccc(C(=O)Nc4ccc(C#N)cc4)c3)cc(=O)c2c(O)c1OC
inactive: NCI-H23 lung 38.2% | NCI-H226 lung 21.2% | NCI-H460 lung 18.9% | HOP-92 NSCLC 79.2% | NCI-H522 lung 61.2% | A549/ATCC NSCLC 37.4% | 786-0 renal 70.4% | COLO 205 colon 39.9% | DU-145 prostate 34.2% | K-562 leukemia 66.4% | MALME-3M melanoma 47.7% | RXF 393 renal 102% | SF-268 CNS 50% | SF-295 CNS 36.8% | SF-539 CNS 82.4% | UACC-257 melanoma 88.9%
active: HOP-62 NSCLC -31.8%

O=C(Nc1cccc2[nH]c(C(F)(F)F)nc12)c1cc(Cl)ccc1Cl
active: NCI-H23 lung -3.56% | HOP-92 NSCLC -11% | NCI-H522 lung -13.2%
inactive: NCI-H226 lung 34.4% | HOP-62 NSCLC 32.1% | NCI-H460 lung 17.2% | 786-0 renal 47.1% | COLO 205 colon 24.6% | DU-145 prostate 53.7% | K-562 leukemia 19.8% | MALME-3M melanoma 16.1% | MDA-MB-231 breast 40.6% | RXF 393 renal 41.1% | SF-268 CNS 44.6% | SF-295 CNS 29.2% | SF-539 CNS 52.9% | UACC-257 melanoma 28.7%

COc1cc(-c2ccc(N=Nc3c(O)c(C(=O)Nc4ccccc4OC)cc4ccccc34)c(OC)c2)ccc1N=Nc1c(O)c(C(=O)Nc2ccccc2OC)cc2ccccc12
inactive: NCI-H23 lung 93.5% | NCI-H226 lung 94.1% | HOP-62 NSCLC 80.6% | NCI-H460 lung 99.6% | HOP-92 NSCLC 77.6% | NCI-H522 lung 90.4% | A549/ATCC NSCLC 95.6% | 786-0 renal 87.2% | K-562 leukemia 90.6% | MALME-3M melanoma 90.6% | MDA-MB-231 breast 76.2% | RXF 393 renal 93.1% | SF-268 CNS 87.5% | SF-295 CNS 95.1% | SF-539 CNS 103% | UACC-257 melanoma 109% | M14 melanoma 90.7%

COc1cc(/C=C/C(=O)c2cccc(-n3cc(-c4ccccc4)[nH]c3=O)c2)cc(OC)c1OC
active: NCI-H23 lung -27.4% | HOP-62 NSCLC 7.01% | NCI-H460 lung -68.5% | NCI-H522 lung -64.5% | 786-0 renal -63.4% | DU-145 prostate 7.58% | K-562 leukemia 5.48% | MALME-3M melanoma 2.69% | MDA-MB-231 breast 5.03% | RXF 393 renal -69.7% | SF-539 CNS -88.8% | UACC-257 melanoma -13.2%
inactive: NCI-H226 lung 24.9% | HOP-92 NSCLC 24.3% | A549/ATCC NSCLC 27.1% | SF-268 CNS 17.7% | SF-295 CNS 51%

Cc1c(C(=O)O[C@H]2[C@@H]3[C@H](C)CC[C@H]3[C@]3(C)O[C@@]2(C2CCCCC2)C[C@H]3OC(=O)CO)ccc2ccccc12
active: NCI-H460 lung -36% | 786-0 renal 9.76% | K-562 leukemia 7.53% | RXF 393 renal -31.7%
inactive: NCI-H23 lung 35.2% | NCI-H226 lung 30.5% | HOP-62 NSCLC 29.7% | HOP-92 NSCLC 10.9% | NCI-H522 lung 19.6% | A549/ATCC NSCLC 30.2% | DU-145 prostate 58.7% | MALME-3M melanoma 42.3% | MDA-MB-231 breast 33.2% | SF-268 CNS 16% | SF-295 CNS 36.8% | SF-539 CNS 65.6% | UACC-257 melanoma 39.8% | M14 melanoma 36.2%

Clc1cnc(Nc2ccc(OCCN3CCCC3)cc2)nc1NCc1ccco1
active: NCI-H226 lung -9.35% | NCI-H460 lung 3.25% | HOP-92 NSCLC 5.42% | MDA-MB-231 breast -5.14% | RXF 393 renal -37.7% | SF-539 CNS -14.2%
inactive: NCI-H23 lung 10.2% | HOP-62 NSCLC 11.7% | NCI-H522 lung 55.2% | A549/ATCC NSCLC 11.3% | 786-0 renal 23.7% | DU-145 prostate 17.5% | K-562 leukemia 16.4% | MALME-3M melanoma 26.1% | SF-268 CNS 21.1% | SF-295 CNS 31.2% | UACC-257 melanoma 49.1% | M14 melanoma 35.1%

CN(C)CCOC(=O)Nc1ccc(Cl)cc1
inactive: NCI-H23 lung 102% | NCI-H226 lung 88.8% | NCI-H460 lung 106% | HOP-92 NSCLC 85.5% | NCI-H522 lung 64.9% | A549/ATCC NSCLC 94.7% | 786-0 renal 94.2% | DU-145 prostate 110% | K-562 leukemia 90.5% | MALME-3M melanoma 114% | MDA-MB-231 breast 93.8% | RXF 393 renal 118% | SF-268 CNS 105% | SF-295 CNS 103% | SF-539 CNS 102% | UACC-257 melanoma 101% | M14 melanoma 90.5%

Cc1c(Cl)cccc1NS(=O)(=O)c1ccccc1
inactive: NCI-H23 lung 113% | NCI-H226 lung 93.1% | HOP-62 NSCLC 112% | NCI-H460 lung 112% | HOP-92 NSCLC 89.2% | NCI-H522 lung 98.4% | A549/ATCC NSCLC 104% | 786-0 renal 106% | DU-145 prostate 143% | MALME-3M melanoma 124% | MDA-MB-231 breast 102% | RXF 393 renal 95.3% | SF-268 CNS 104% | SF-295 CNS 95.2% | SF-539 CNS 102% | UACC-257 melanoma 95.1% | M14 melanoma 105%

O[C@H]1CO[C@H]2[C@@H]1OC[C@@H]2Oc1ccc(Nc2nc(Nc3ccc(F)c(Cl)c3)ncc2F)cc1Cl
inactive: NCI-H23 lung 101% | NCI-H226 lung 96.9% | HOP-62 NSCLC 118% | NCI-H460 lung 106% | HOP-92 NSCLC 101% | NCI-H522 lung 98.4% | A549/ATCC NSCLC 102% | 786-0 renal 97.7% | COLO 205 colon 116% | DU-145 prostate 117% | K-562 leukemia 115% | MALME-3M melanoma 100% | MDA-MB-231 breast 95.4% | SF-268 CNS 103% | SF-295 CNS 92.1% | SF-539 CNS 95% | UACC-257 melanoma 106%

Cc1ccc(C)c2c1C(=O)OC2=O
inactive: NCI-H23 lung 95.5% | NCI-H226 lung 98.4% | HOP-62 NSCLC 92.1% | HOP-92 NSCLC 128% | NCI-H522 lung 80.8% | A549/ATCC NSCLC 99.4% | 786-0 renal 101% | K-562 leukemia 78.9% | MALME-3M melanoma 87.8% | MDA-MB-231 breast 106% | RXF 393 renal 127% | SF-268 CNS 98.8% | SF-295 CNS 96.2% | SF-539 CNS 99.7% | UACC-257 melanoma 102% | M14 melanoma 102%
